D2 ag-1 = activates the human D2 dopamine receptor; 360,000 compounds, 0.084% hits; activation, % (no concentration beside the values); P14416; DiscoveRx PathHunter D2 beta-arrestin, luminescence, 90 min; 100% = 57 uM dopamine signal; in the data active means activation above about 40%
Target sequence (P14416 whole entry, looked up): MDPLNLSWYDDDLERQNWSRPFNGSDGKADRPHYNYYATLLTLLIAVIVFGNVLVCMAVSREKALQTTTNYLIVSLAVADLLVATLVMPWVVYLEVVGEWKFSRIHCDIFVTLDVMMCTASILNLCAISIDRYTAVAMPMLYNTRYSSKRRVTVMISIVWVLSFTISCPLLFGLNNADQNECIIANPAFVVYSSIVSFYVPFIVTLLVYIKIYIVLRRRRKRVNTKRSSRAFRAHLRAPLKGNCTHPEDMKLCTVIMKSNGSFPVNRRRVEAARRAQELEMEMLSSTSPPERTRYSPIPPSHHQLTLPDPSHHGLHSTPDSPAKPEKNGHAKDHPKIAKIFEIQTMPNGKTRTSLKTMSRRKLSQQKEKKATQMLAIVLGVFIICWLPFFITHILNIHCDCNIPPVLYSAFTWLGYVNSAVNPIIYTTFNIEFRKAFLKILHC
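DiscoveRx PathHunter D2 beta-arrestin cells (2,100/well) attached overnight, then compound-stimulated 90 min at 37 C in HBSS/10 mM HEPES/0.1% Tween-20 buffer; beta-galactosidase complementation read by luminescence after 1 h at ambient temperature. Dopamine 57 uM final (EC100) as control.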
D2 PAM-1 = human D2 receptor positive allosteric modulation | DiscoveRx D2 beta-arrestin cells, luminescence, 90 min; 100% = 57 uM dopamine signal | P14416 | potentiation, % (concentration not given with the values) | 360,000 compounds, 0.23% hits | AID 624464; in the data active means potentiation above about 50%
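PathHunter D2 cells, attached overnight at 37 deg C, received compound in DMSO plus dopamine at EC20 (50 nM final) for 90 min at 37 deg C. Beta-arrestin recruitment was read as luminescence after 1 h with detection reagent at ambient temperature.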
D2 ag-2 = agonists of human D2 dopamine receptor | P14416 | HEK293 T-REx D2 cells, calcium flux agonist mode | activation, % at 2 µM | 340,000 compounds, 0.53% hits;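 active means activation over 3 SD above normal in the single-dose calcium agonist read, cut at about 30% in these data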
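Tetracycline-induced HEK293 T-REx cells with force-coupled D2 receptor, plated overnight at 30 C, loaded with no-wash calcium dye. After a 10 s baseline, compound was pin-added and calcium flux read kinetically for 180 s; calcium rises flagged agonists.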
D2 antagonist = antagonists of human D2 dopamine receptor; P14416; HEK293 TREx D2 cells, calcium flux, dopamine EC80; inhibition, % at 10 µM; 340,000 compounds, 2% hits; in the data active means inhibition above about 30%; inactive means below that, where a call was filed
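Tetracycline-induced HEK293 T-REx cells expressing D2 force-coupled to calcium signalling were dye-loaded, exposed to compound for 180 s, then challenged with an EC80 of dopamine; calcium flux was followed kinetically for a further 180 s.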
D2 PAM-2 = positive allosteric modulators of human D2 dopamine receptor | HEK293 T-REx D2, calcium flux, EC20 dopamine potentiation | AID 485347 | 340,000 compounds, 0.34% hits | P14416 | potentiation, % at 10 µM;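 active means potentiation over 3 SD above the plate norm, cut at about 30% in these data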
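Potentiation of an EC20 dopamine calcium response measured kinetically over 180 s, after a preceding 180 s compound-only read flagging agonists. Cells: inducible Hek293 Trex D2 line, 4000/well, cultured overnight at 30 C before dye loading.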
Numbers stand for hits; ! = not active in a repeat. In the library only some 2.4% were active in any assay of this set; here they are far more common.

CCN1C(=O)CCCc2ccccc21 was read as D2 ag-1 inactive, D2 PAM-1 inactive, D2 ag-2 inactive, D2 antagonist inactive and D2 PAM-2 inactive.
For CCOC(=O)CN(C(=O)CSc1nnc2c(n1)[nH]c1c(C)cc(C)cc12)c1ccccc1 the results were D2 ag-2 inactive, D2 antagonist 61 and D2 PAM-2 inactive.
COc1cc(OC)c(NC(=O)N2CCc3cc(S(=O)(=O)N4CCC(C)CC4)ccc32)cc1Cl was read as D2 ag-2 inactive and D2 PAM-2 inactive.
For COc1ccc(NC(=O)C2CCCN(c3nnc(C)c4c(C)n(-c5ccccc5)nc34)C2)cc1Cl (centres undefined) the results were D2 ag-2 inactive and D2 PAM-2 inactive.
Screening CN1CCN(Cc2nc(N)nc(Nc3ccc4c(c3)OCCO4)n2)CC1 returned D2 ag-1 inactive, D2 PAM-1 inactive, D2 ag-2 inactive, D2 antagonist inactive and D2 PAM-2 inactive.
For Cc1nnc(N2CCN(c3ccccc3F)CC2)c2c1nnn2Cc1ccccc1Cl the results were D2 ag-2 inactive and D2 PAM-2 inactive.
Screening Cn1cc(Cl)c(C(=O)N/N=C/c2ccc(OS(=O)(=O)c3ccccc3)cc2)n1 returned D2 ag-1 inactive, D2 PAM-1 inactive, D2 ag-2 inactive, D2 antagonist inactive and D2 PAM-2 40.2.
COc1ccc(C(CNc2ccc(S(=O)(=O)N3CCN(C)CC3)cc2[N+](=O)[O-])N(C)C)cc1 (centres undefined) was read as D2 ag-1 inactive, D2 PAM-1 inactive, D2 ag-2 inactive, D2 antagonist inactive and D2 PAM-2 inactive.
For Brc1cccc(CN2CCCCCC2)c1 the results were D2 ag-1 inactive, D2 PAM-1 inactive, D2 ag-2 inactive, D2 antagonist inactive and D2 PAM-2 inactive.
`O=C(c1cc2c(s1)-c1ccccc1OC2)N1CCc2ccccc2C1` gave D2 ag-1 inactive, D2 PAM-1 inactive, D2 ag-2 inactive, D2 antagonist 33 and D2 PAM-2 inactive.
CC1(C)CC(NCc2ccccc2)CCO1 (centres undefined) was read as D2 ag-1 inactive, D2 PAM-1 inactive, D2 ag-2 inactive, D2 antagonist inactive and D2 PAM-2 38.
CSc1ncccc1C(=O)Nc1ccc(OC(F)(F)F)cc1 was read as D2 ag-1 inactive, D2 PAM-1 inactive, D2 ag-2 inactive, D2 antagonist inactive and D2 PAM-2 inactive.
`Cc1ccccc1-c1nc(C#N)c(N2CCC(C)CC2)o1` gave D2 ag-1 inactive, D2 PAM-1 inactive, D2 ag-2 inactive, D2 antagonist 31 and D2 PAM-2 inactive.
For Cc1ccc(NC(=O)c2cc(CN3CCOCC3)on2)cc1Cl the results were D2 ag-2 inactive and D2 PAM-2 inactive.
`CS(=O)(=O)N(CCc1ccccc1)CC(N)=O` gave D2 ag-1 inactive, D2 PAM-1 inactive, D2 ag-2 inactive, D2 antagonist 31.3 and D2 PAM-2 inactive.
`Cc1cc(CN2CCN(c3ccccc3F)CC2)cs1` gave D2 PAM-2 inactive.
Screening CC(C)=CCN1CCN(Cc2cccn2-c2ccccn2)CC1CCO (centres undefined) returned D2 ag-1 inactive, D2 PAM-1 inactive, D2 ag-2 inactive, D2 antagonist 99 and D2 PAM-2 inactive.
For CCOC(=O)N1CCN(Cc2nc3cc([N+](=O)[O-])ccc3n2CC)CC1 the results were D2 ag-1 inactive, D2 PAM-1 inactive, D2 ag-2 inactive, D2 antagonist 36.7 and D2 PAM-2 inactive.
For Cc1cc(C)nc(SCc2ccc(C(=O)N/N=C/c3cccc(O)c3O)cc2)n1 the results were D2 ag-1 inactive, D2 PAM-1 59.4, D2 ag-2 inactive, D2 antagonist inactive and D2 PAM-2 inactive.
Screening CCCCN(C(=O)c1c(CC)noc1C)c1c(N)n(CC(C)C)c(=O)[nH]c1=O returned D2 ag-1 inactive, D2 PAM-1 inactive, D2 ag-2 inactive, D2 antagonist inactive and D2 PAM-2 inactive.
For CCOC(=O)c1c(NC(=O)CCCOc2ccc(Cl)cc2)sc2c1CCC2 the results were D2 ag-2 inactive and D2 PAM-2 inactive.
For CC(C)(C)c1ccc(OCCOCCn2c(-c3ccc(Cl)cc3)nc3ccccc3c2=O)cc1 the results were D2 ag-2 inactive and D2 PAM-2 inactive.
`OCC1(CCOc2ccccc2)CCN(Cc2ccccc2OC(F)F)CC1` gave D2 ag-1 inactive, D2 PAM-1 inactive, D2 ag-2 inactive, D2 antagonist inactive and D2 PAM-2 inactive.
`Cc1c(Cl)cccc1NC(=O)Cn1nc(C(F)(F)F)c2c1CCC2` gave D2 ag-2 inactive and D2 PAM-2 inactive.
Screening Cc1cc(O)ccc1C1(c2ccc(O)cc2C)OC(=O)c2ccccc21 returned D2 ag-1 inactive, D2 PAM-1 inactive, D2 ag-2 inactive, D2 antagonist inactive and D2 PAM-2 inactive.
Screening CC1=CC(=O)c2ccccc2C1=O returned D2 ag-1 inactive, D2 PAM-1 inactive, D2 ag-2 inactive, D2 antagonist inactive and D2 PAM-2 inactive.
O=C(CSc1nc(O)c(C2CCCCC2)c(=O)[nH]1)N1CCOCC1 was read as D2 ag-1 inactive, D2 PAM-1 inactive, D2 ag-2 inactive, D2 antagonist 43 and D2 PAM-2 inactive.
Screening C(=N\Nc1nc2ccccc2s1)/c1cccs1 returned D2 ag-1 inactive, D2 PAM-1 inactive, D2 ag-2 inactive, D2 antagonist 37 and D2 PAM-2 inactive.
CCCCOC(=O)c1ccc(NC(=O)c2csnn2)cc1 was read as D2 ag-2 inactive and D2 PAM-2 inactive.
For COc1ccc(C(=O)N/C(=C\c2cc(OC)c(OC)cc2[N+](=O)[O-])C(=O)NCCO)cc1 the results were D2 ag-1 inactive, D2 PAM-1 inactive, D2 ag-2 inactive, D2 antagonist 39 and D2 PAM-2 inactive.
Screening COc1ccc(C2(c3ccc(OC)cc3)NC(=O)N(CC(=O)NC(C)C)C2=O)cc1 returned D2 ag-1 inactive, D2 PAM-1 inactive, D2 ag-2 inactive, D2 antagonist inactive and D2 PAM-2 inactive.
Screening CCCN1CCN(C(=O)Nc2cccc(C(F)(F)F)c2)CC1 returned D2 ag-1 inactive, D2 PAM-1 inactive, D2 ag-2 inactive, D2 antagonist 52 and D2 PAM-2 inactive.
`COc1cccc(Cn2c(=O)n(Cc3ccccc3)c(=O)c3c2c2cc(OC)ccc2n3C)c1` gave D2 PAM-2 inactive.
Screening COc1ccc(Br)cc1C1Nc2ccccc2C(=O)N1NC(=O)c1ccncc1 (centres undefined) returned D2 ag-1 inactive, D2 PAM-1 inactive, D2 ag-2 inactive, D2 antagonist inactive and D2 PAM-2 30.
`COCCn1c(SCc2nc3sc(C(=O)OC)c(C)c3c(=O)[nH]2)nc2ccccc21` gave D2 ag-1 inactive, D2 PAM-1 inactive, D2 ag-2 inactive, D2 antagonist 31 and D2 PAM-2 inactive.
